Assay results taken from the supplement of paper PMC6992640.
± gives the standard deviation of the averaged measurements.

Assays:
Experiment in all cases: cell viability (% of vehicle); higher = less cytotoxic
Settings in all cases: 10 µM; 72 h
[1] = tested on: HCI01 (cells of a triple-negative basal-like breast cancer xenograft)
[2] = tested on: HCI03 (cells of an ER-positive luminal breast cancer xenograft)
[3] = tested on: HCI09 (cells of a triple-negative luminal androgen receptor type breast cancer xenograft)
[4] = tested on: HCI11 (cells of an ER-positive luminal breast cancer xenograft)
[5] = tested on: HCI13 (cells of an ER-positive luminal breast cancer xenograft)
[6] = tested on: HCI16 (cells of a triple-negative basal-like breast cancer xenograft)
[7] = tested on: UCD52 (cells of a triple-negative basal-like breast cancer xenograft)
[8] = tested on: WHIM2 (cells of a triple-negative basal-like breast cancer xenograft)
[9] = tested on: WHIM30 (cells of a triple-negative basal-like breast cancer xenograft)
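Note: PDX cells carrying CMV promoter-driven luciferase, viability read as total photon flux per second by IVIS imaging following D-luciferin, vehicle control 0.1% DMSO.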

Structure (SMILES): OC(Cn1cncn1)(Cn1cncn1)c1ccc(F)cc1F [Fluconazole]
- cell viability [1]: 71.5 ± 43
- cell viability [2]: 153
- cell viability [3]: 99.3 ± 22
- cell viability [4]: 94.2
- cell viability [5]: 112 ± 4.8
- cell viability [6]: 119
- cell viability [7]: 76.5 ± 8.7
- cell viability [8]: 99.2 ± 27
- cell viability [9]: 180 ± 2.3

Structure (SMILES): CCCC1CC(C(=O)NC(C(C)Cl)C2OC(SC)C(OP(=O)(O)O)C(O)C2O)N(C)C1 (stereo not drawn) [Clindamycin Phosphate]
- cell viability [1]: 140 ± 73
- cell viability [2]: 112
- cell viability [3]: 75.6 ± 25
- cell viability [4]: 96.6
- cell viability [5]: 86.2 ± 30
- cell viability [6]: 89.1
- cell viability [7]: 73.2 ± 16
- cell viability [8]: 92.7 ± 20
- cell viability [9]: 83.5 ± 1.4

Structure (SMILES): NCCC(O)C(=O)NC1CC(N)C(OC2OC(CN)C(O)C(O)C2O)C(O)C1OC1OC(CO)C(O)C(N)C1O (stereo not drawn) [Amikacin]
- cell viability [1]: 93.2 ± 16
- cell viability [2]: 144
- cell viability [3]: 105 ± 22
- cell viability [4]: 95.3
- cell viability [5]: 106 ± 16
- cell viability [6]: 114
- cell viability [7]: 103 ± 11
- cell viability [8]: 86.1 ± 8.6
- cell viability [9]: 117 ± 2.6

Structure (SMILES): CCCCCCCCCC(=O)NC(Cc1c[nH]c2ccccc12)C(=O)NC(CC(N)=O)C(=O)NC(CC(=O)O)C(=O)NC1C(=O)NCC(=O)NC(CCCN)C(=O)NC(CC(=O)O)C(=O)NC(C)C(=O)NC(CC(=O)O)C(=O)NCC(=O)NC(CO)C(=O)NC(C(C)CC(=O)O)C(=O)NC(CC(=O)c2ccccc2N)C(=O)OC1C (stereo not drawn) [Daptomycin]
- cell viability [1]: 142 ± 4.9
- cell viability [2]: 141
- cell viability [3]: 128 ± 9.9
- cell viability [4]: 113
- cell viability [5]: 163 ± 89
- cell viability [6]: 111
- cell viability [7]: 118 ± 18
- cell viability [8]: 103 ± 28
- cell viability [9]: 162 ± 40

Structure (SMILES): CCOc1nc2cccc(C(=O)O)c2n1Cc1ccc(-c2ccccc2-c2nc(=O)o[nH]2)cc1 [Azilsartan]
- cell viability [1]: 79.7 ± 44
- cell viability [2]: 142
- cell viability [3]: 84.8 ± 13
- cell viability [4]: 92
- cell viability [5]: 99.8 ± 2.6
- cell viability [6]: 96.2
- cell viability [7]: 83.3 ± 7.1
- cell viability [8]: 97.9 ± 13
- cell viability [9]: 97.5 ± 2.2

Structure (SMILES): CN(N=O)C(=O)NC1C(O)OC(CO)C(O)C1O (stereo not drawn) [Streptozocin]
- cell viability [1]: 105 ± 4.3
- cell viability [2]: 123
- cell viability [3]: 104 ± 6.3
- cell viability [4]: 99.5
- cell viability [5]: 89.38 ± 0.52
- cell viability [6]: 113
- cell viability [7]: 83.17 ± 0.58
- cell viability [8]: 85 ± 16
- cell viability [9]: 123.9 ± 1.1

Structure (SMILES): Nc1c(CC(=O)[O-])cccc1C(=O)c1ccc(Br)cc1.[Na+] [Bromfenac Sodium]
- cell viability [1]: 134 ± 34
- cell viability [2]: 104
- cell viability [3]: 82.1 ± 13
- cell viability [4]: 103
- cell viability [5]: 76.6 ± 16
- cell viability [6]: 96.2
- cell viability [7]: 89 ± 4
- cell viability [8]: 132 ± 25
- cell viability [9]: 111 ± 6.5

Structure (SMILES): CN1CCN2c3ncccc3Cc3ccccc3C2C1 (stereo not drawn) [Mirtazapine]
- cell viability [1]: 66.7 ± 36
- cell viability [2]: 149
- cell viability [3]: 91.4 ± 1.8
- cell viability [4]: 103
- cell viability [5]: 118 ± 26
- cell viability [6]: 114
- cell viability [7]: 86.1 ± 2.4
- cell viability [8]: 87.6 ± 30
- cell viability [9]: 138 ± 17

Structure (SMILES): COCCCCC(=NOCCN)c1ccc(C(F)(F)F)cc1.O=C(O)C=CC(=O)O [Fluvoxamine maleate]
- cell viability [1]: 120 ± 4.3
- cell viability [2]: 111
- cell viability [3]: 90.71 ± 0.25
- cell viability [4]: 93
- cell viability [5]: 94.6 ± 7.2
- cell viability [6]: 67.7
- cell viability [7]: 84.9 ± 8.5
- cell viability [8]: 69.3 ± 19
- cell viability [9]: 107 ± 4.1

Structure (SMILES): COc1ccc2c(c1)C(=O)N(CCc1ccc(S(=O)(=O)NC(=O)NC3CCCCC3)cc1)C(=O)C2(C)C [Gliquidone]
- cell viability [1]: 89.2 ± 83
- cell viability [2]: 109
- cell viability [3]: 68.4 ± 19
- cell viability [4]: 91.4
- cell viability [5]: 94.6 ± 23
- cell viability [6]: 142
- cell viability [7]: 93.5 ± 11
- cell viability [8]: 130 ± 20
- cell viability [9]: 137 ± 19

Structure (SMILES): CN1C2CCCC1CC(NC(=O)c1nn(C)c3ccccc13)C2.Cl (stereo not drawn) [Granisetron HCl]
- cell viability [1]: 116 ± 6.1
- cell viability [2]: 111
- cell viability [3]: 90.4 ± 1.8
- cell viability [4]: 97.6
- cell viability [5]: 96.2 ± 16
- cell viability [6]: 89.6
- cell viability [7]: 113 ± 3.7
- cell viability [8]: 88.1 ± 22
- cell viability [9]: 115 ± 16

Structure (SMILES): CC/C(=C(\c1ccccc1)c1ccc(OCCN(C)C)cc1)c1ccccc1 [Tamoxifen]
- cell viability [1]: 39.1 ± 8.5
- cell viability [2]: 139
- cell viability [3]: 58.5 ± 44
- cell viability [4]: 120
- cell viability [5]: 82.5 ± 42
- cell viability [6]: 88.8
- cell viability [7]: 74.5 ± 15
- cell viability [8]: 70.4 ± 0.76
- cell viability [9]: 123 ± 9.1
